KCNQ2 block – blocks the rat KCNQ2 potassium channel; O88943; CHO-K1 KCNQ2, FluxOR thallium flux, 20 min; stronger effect = lower value; B-score at 10 µM; actives 1.1% (n = 310,000);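 active = fluorescence ratio B-score at most minus 3 library SDs, with starting brightness B-score within 2 library SDs, cut at about -5.5 in these data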
KCNQ2 enhance – enhances the rat KCNQ2 potassium channel | O88943 | CHO-K1 KCNQ2, FluxOR thallium flux fluorescence; stronger effect = higher value | B-score at 10 µM | actives 0.54% (n = 310,000) | AID 2239;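 active = fluorescence ratio B-score at least 3 SD of library B-scores, with initial fluorescence B-score within 3 of them, cut at about 5.3 in these data; same plate scores as AID 2156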;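 note: B-score of peak minus minimum over baseline fluorescence ratio after K+ and Tl+ stimulus; positive B-score means potentiation of KCNQ2 with more thallium influx and brighter signal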
Kir21 confirm – confirmation of mouse Kir2.1 potassium channel inhibitors. shares compounds with KCNQ2 enhance. Kir2.1-expressing cells, FluxOR thallium flux fluorescence; stronger effect = lower value. Tl flux remaining, % of negative control (stronger effect = lower value), % at 10 µM. actives 41% (n = 2,300). AID 2032;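 active = Primary-screen hit whose thallium flux fell at least 3 control SD below untreated wells in both duplicates, with normal baseline fluorescence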
HEK293 ctr – counter-screen for Kir2.1 inhibitors: effect in parental HEK293 cells | FluxOR signal as % of negative control (100 = no effect), % at 10 µM | FluxOR thallium flux fluorescence; 0% = unstimulated blank wells | actives 19% (n = 2,300) | shares compounds with KCNQ2 enhance | AID 2105;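 active = dye signal at least 3 control SD above or below untreated wells in both duplicates, raw fluorescence within 3, either direction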;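 note: percent is based on the flux ratio of peak minus minimum fluorescence over baseline F0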
CHO-K1 ctr – counter-screen for KCNQ2 potentiators: effect in parental CHO-K1 cells. actives 43% (n = 1,200). FluxOR thallium flux fluorescence; zero = vehicle mean+3SD, 100% = vehicle-minus-blank window. activity increase over 3SD of controls, % at 10 µM. shares compounds with KCNQ2 enhance;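 active = signal rise of at least 3 SD above the untreated control mean, in both duplicate wells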;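 note: counter screen of KCNQ2 potentiator hits so any rise reflects channel-independent effects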
KCNQ1 pot spec – tests whether KCNQ2 potentiators also act on human KCNQ1; shares compounds with KCNQ2 enhance; CHO KCNQ1 stable, FluxOR thallium flux fluorescence; beyond 3SD, as % of vehicle-control signal; activation over 3SD threshold, % at 10 µM; actives 28% (n = 1,200); AID 2283;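 active = fluorescence ratio rise of at least 3 SD of vehicle wells above their mean, in both replicate wells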
Target sequence (P51787 whole entry, looked up): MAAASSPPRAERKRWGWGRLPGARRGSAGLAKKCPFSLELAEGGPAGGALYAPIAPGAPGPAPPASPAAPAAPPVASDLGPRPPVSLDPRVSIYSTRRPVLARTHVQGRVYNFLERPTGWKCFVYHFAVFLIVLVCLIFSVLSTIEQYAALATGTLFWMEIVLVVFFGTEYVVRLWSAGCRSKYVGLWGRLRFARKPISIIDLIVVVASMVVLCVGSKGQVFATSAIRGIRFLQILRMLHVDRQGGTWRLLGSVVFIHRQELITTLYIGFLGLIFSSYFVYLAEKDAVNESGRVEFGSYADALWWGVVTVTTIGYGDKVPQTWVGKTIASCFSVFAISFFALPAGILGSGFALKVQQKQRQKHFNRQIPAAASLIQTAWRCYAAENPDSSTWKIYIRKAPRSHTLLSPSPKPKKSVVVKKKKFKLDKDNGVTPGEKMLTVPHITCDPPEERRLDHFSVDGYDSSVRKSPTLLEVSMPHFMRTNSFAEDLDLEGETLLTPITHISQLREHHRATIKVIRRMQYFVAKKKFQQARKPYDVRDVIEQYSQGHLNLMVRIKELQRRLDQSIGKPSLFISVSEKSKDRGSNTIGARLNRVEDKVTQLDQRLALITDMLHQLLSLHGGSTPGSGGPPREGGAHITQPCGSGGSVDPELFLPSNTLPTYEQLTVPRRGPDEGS
KCNQ2 pot conf – rat KCNQ2 channel potentiator confirmation | actives 68% (n = 1,200) | AID 2287 | CHO-KCNQ2 cells, FluxOR thallium flux fluorescence | potentiation, less the hit threshold, % at 10 µM | shares compounds with KCNQ2 enhance;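 active = fluorescence ratio rising 3 SD or more over the vehicle control mean in both replicates, plus primary screen hit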;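 note: peak minus minimum thallium fluorescence divided by baseline after K/Tl stimulus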
Kir21 spec – mouse Kir2.1 off-target activity of KCNQ2 potentiators. shares compounds with KCNQ2 enhance. HEK293 Kir2.1, FluxOR thallium flux fluorescence. activity over 3SD threshold, % at 10 µM. actives 2% (n = 1,200);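 active = fluorescence ratio rise of at least 3 SD above the vehicle-control mean, seen in both replicates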
KCNQ2 W236L pot – KCNQ2 potentiators acting on retigabine-insensitive rat KCNQ2 W236L mutant. current increase over 3SD of negative controls (%), stronger effect = higher value, % at 25 µM. actives 10% (n = 940). AID 2558. shares compounds with KCNQ2 enhance. CHO KCNQ2-W236L, automated patch clamp current;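 active = current increase at least 3 SD of the untreated controls above them in both duplicate recordings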
Each line names hits and unclear results; the compound was inactive in the other large screens (follow-up assays come after a bar, where shown). Compounds with a hit are over-represented: about 1.6% of the library has one in this group of screens.

CCOc1ccc(CCNC(=O)Cn2nc(C)c3c(C)n(-c4ccccc4)nc3c2=O)cc1OCC	none
COc1ccc(CCN(C)C(=O)c2ccc(COc3ccccc3)o2)cc1OC	none (no result: KCNQ2 enhance) | Kir21 confirm 56.0% | HEK293 ctr inactive
Cc1cc(C)nc(N2CCCC(C(=O)NCc3ccccc3F)C2)n1 (stereo unspecified)	none
COc1ccc(C(=O)Cn2c(=N)n(C)c3ccccc32)cc1	none (no result: KCNQ2 enhance)
CC(=O)N1CC(C)Sc2ccc(S(=O)(=O)NCc3ccccc3Cl)cc21 (stereo unspecified)	none (no result: KCNQ2 enhance) | Kir21 confirm 75.0% | HEK293 ctr inactive
CCc1nc2ccc(C(=O)N3CCN(c4ccc([N+](=O)[O-])cc4)CC3)cc2nc1CC	none (no result: KCNQ2 enhance)
COc1ccc2c(CC(=O)Nc3ncc(C)s3)coc2c1	none (no result: KCNQ2 enhance)
Cc1ccc(C)c(CN2CCC(n3nccc3NC(=O)CCCc3ccccc3)CC2)c1	none
Cc1ccc(Sc2c(C=O)c3ccccc3n2C)cc1	none
O=C(COc1nc2ccccc2nc1N1CCOCC1)Nc1cccc(S(=O)(=O)N2CCCCC2)c1	none (no result: KCNQ2 enhance)
O=S(=O)(NCc1csc(-c2cccnc2)n1)c1ccc(Br)cc1	none | Kir21 confirm 72% | HEK293 ctr inactive
CCOC(=O)C1=C(C)NC(C)=C(C(=O)OCC)C1/C=C/c1ccccc1OC	none
COc1ccc(CC(=O)NNC(=O)c2ccc(NC(C)=O)cc2)cc1	none
CCOC(=O)c1c(-c2ccccc2)csc1NC(=S)NC	KCNQ2 enhance 7.8 | Kir21 confirm inactive | HEK293 ctr 220% | CHO-K1 ctr inactive | KCNQ1 pot spec inactive | KCNQ2 pot conf 7.3 | Kir21 spec inactive | KCNQ2 W236L pot inactive
COc1ccc(CCNC(=O)Nc2cccs2)c(OC)c1	none (no result: KCNQ2 enhance)
Cc1ccccc1C(=O)N(C)Cc1ccccc1	none (no result: KCNQ2 enhance)
COc1cccc(CNCC(O)(c2ccc(Cl)cc2)c2ccc(Cl)cc2)c1	none (no result: KCNQ2 enhance)
O=C(Nc1ccc2c(c1)C(=O)OC2)c1ccc(F)cc1F	none
Cc1oc2cc([N+](=O)[O-])c(O)c([N+](=O)[O-])c2c1C(=O)c1ccc(Cl)cc1	KCNQ2 enhance 7.9 | Kir21 confirm inactive | HEK293 ctr 144% | CHO-K1 ctr 88 | KCNQ1 pot spec inactive | KCNQ2 pot conf 14 | Kir21 spec inactive | KCNQ2 W236L pot 10%
COc1ccc(CNC(=O)c2csc(Cc3ccc(Cl)cc3)n2)cc1	none (no result: KCNQ2 enhance)
O=Cc1c[nH]c2ccc(S(=O)(=O)N3CCOCC3)cc12	none (no result: KCNQ2 enhance)
CC(C)Cc1nc(SCC(=O)N2CCCC2)c2c(=O)n(C)c(=O)n(C)c2n1	KCNQ2 enhance 6.52 | Kir21 confirm inactive | HEK293 ctr inactive | CHO-K1 ctr 32.6 | KCNQ1 pot spec inactive | KCNQ2 pot conf 19.4 | Kir21 spec inactive | KCNQ2 W236L pot inactive
C(=N\Nc1nc2ccccc2s1)/c1ccccn1	KCNQ2 enhance 11 | Kir21 confirm inactive | HEK293 ctr inactive | CHO-K1 ctr inactive | KCNQ1 pot spec inactive | KCNQ2 pot conf 44 | Kir21 spec inactive | KCNQ2 W236L pot inactive
COc1ccc(-c2cc(=O)oc3c(O)c(O)ccc23)cc1	none
CSCC[C@H](NC(=O)Nc1ccc(S(N)(=O)=O)cc1)C(=O)O	none
CCOc1ccccc1NC(=O)c1nnn(CC(=O)Nc2cc(C)cc(C)c2)c1N	none
COc1cccc(CN2CC(C(=O)NCCN3CCOCC3)CCC2=O)c1 (stereo unspecified)	none (no result: KCNQ2 enhance)
Cc1ccc(-c2cc(C(=O)Nc3c(C)n(C)n(-c4ccccc4)c3=O)[nH]n2)c(O)c1C	none
CN(Cc1cccc(C(F)(F)F)c1)C(=O)C1CCC(=O)N(CC2CCCCC2)C1 (stereo unspecified)	none (no result: KCNQ2 enhance)
COC(=O)CNC(=O)C1CC(=O)N(CCc2ccc(F)cc2)C1 (stereo unspecified)	none (no result: KCNQ2 enhance)
Cc1occc1C(=O)Nc1ccc2c(c1)OCCO2	none
CN1CCc2c(sc(/N=C/c3cc(C(C)(C)C)ccc3O)c2C#N)C1	KCNQ2 enhance 11 | Kir21 confirm inactive | HEK293 ctr inactive | CHO-K1 ctr inactive | KCNQ1 pot spec inactive | KCNQ2 pot conf inactive | Kir21 spec inactive
Cc1noc(C)c1CSCC(=O)Nc1nc2ccc(F)cc2s1	none (no result: KCNQ2 enhance)
CCCCOc1ccc(Br)cc1CSC(=N)N	none | Kir21 confirm 20% | HEK293 ctr inactive
CCN(CCCn1c(=S)[nH]c2ncccc2c1=O)c1ccccc1	KCNQ2 enhance 19.5 | Kir21 confirm inactive | HEK293 ctr inactive | CHO-K1 ctr inactive | KCNQ1 pot spec inactive | KCNQ2 pot conf 14.4 | Kir21 spec inactive | KCNQ2 W236L pot inactive
CCc1ccccc1S(=O)(=O)c1c(C)cc(C)nc1Cl	none
CC(=O)O[C@]1(C(C)=O)CC[C@H]2[C@@H]3C=CC4=CC(=O)C=C[C@]4(C)[C@H]3CC[C@@]21C	none (no result: KCNQ2 enhance)
COc1cc(OC)cc(C(=O)Nc2nc(CC(=O)NCc3ccc(F)cc3)cs2)c1	none (no result: KCNQ2 enhance)
FC(F)(F)c1cccnc1Oc1ccc(C2=NCCS2)cc1	KCNQ2 enhance 5.37 | Kir21 confirm inactive | HEK293 ctr inactive | CHO-K1 ctr inactive | KCNQ1 pot spec 30.1 | KCNQ2 pot conf 12.6 | Kir21 spec inactive | KCNQ2 W236L pot inactive
Cc1ccnc(NS(=O)(=O)c2ccc(NS(=O)(=O)c3cc(Cl)ccc3Cl)cc2)n1	none
NC1=NC[C@H](c2ccccc2)N1CCCCC1CCCCC1	none (no result: KCNQ2 enhance) | Kir21 confirm 38% | HEK293 ctr inactive
CCCCOc1c(Br)cc(/C=N/O)cc1OCC	none (no result: KCNQ2 enhance) | Kir21 confirm 74% | HEK293 ctr inactive
CCOC(=O)c1c(NC(=O)CN2CCN(C(=O)c3ccco3)CC2)sc2c1CCCC2	none | Kir21 confirm inactive | HEK293 ctr inactive
CCCN1CCC(NC23CC4CC(CC(C4)C2)C3)CC1	none | Kir21 confirm 54% | HEK293 ctr inactive
COc1ccc(NS(=O)(=O)c2cccc(C(=O)N3CCCC3)c2)cc1	none (no result: KCNQ2 enhance)
CCCOc1cc(N(CC)CC)ccc1/C=C(/C#N)c1nc2ccc(C)cc2[nH]1	none (no result: KCNQ2 enhance)
CC(C)CC(COCc1cccc(C(F)(F)F)c1)N1CCN(C(=O)c2cccc(C(F)(F)F)c2)CCC1=O (stereo unspecified)	none (no result: KCNQ2 enhance)
C(#Cc1ccccc1)CN1CCN(c2ccccn2)CC1	none
COc1ccc(-n2ncc(C(C)NS(=O)(=O)c3ccc(C)s3)c2C)cc1 (stereo unspecified)	none (no result: KCNQ2 enhance)
